The values that follow come from PubChem BioAssay AID504834 (National Center for Advancing Translational Sciences (NCATS), 2011).

Values joined by “and” are separate entries in the source; they are usually repeats but may differ in a detail not shown here. Equal values may be shown once. In all, about 320,000 compounds went through this assay and about 22,000 (6.9%) were called active. Roughly 27% stayed inconclusive and do not appear here. Calls follow the shape of the dose curve; as a rule, active = well fitted inhibition curve with a large enough effect; inconclusive = small, poorly fitted or top-dose-only effect, or another doubt; inactive = no such curve, though single readings can be large or run the other way. What follows is part of a selection rich in actives, with near analogues and random picks from the rest.
% is scaled to controls: 0 for no effect and ±100 for the full control effect; potency is read from the fitted curve at half-maximal effect.

A short description of the experiment: Primary qHTS for delayed death inhibitors of the malarial parasite plastid, 96 hour incubation. The conditions noted are these: P. falciparum luciferase reporter growth; series mostly up to 28.7 µM; activity change, negative = inhibition: at the top concentration. An excerpt: The goal of this screen is to discover new antimalarial compounds that act by inhibiting the development of the apicoplast in the malarial parasite Plasmodium falciparum. The biochemical processes that make this organelle essential for erythrocytic stage parasites are not well understood. However, antibiotics such as azithromycin and tetracycline, which target the apicoplast translational machinery, have a potent antimalarial effect.
We have developed a cell-based assay that measures parasite growth based on the expression of an integrated copy of a firefly luciferase reporter. To detect small molecules that cause this "delayed death" phenotype, erythrocytes infected with the luciferase-expressing parasites were incubated with compounds for either one or two generations, corresponding to 48 and 96 hours, respectively. Compounds that inhibit parasite growth in the second generation, but not the first, should be enriched in antimalarials that target the apicoplast. Growth inhibition is detected by a decrease in luciferase activity.
Assay Provider: David Fidock and Eric Ekland, Columbia University
Keywords: NIH Roadmap, MLPCN, MLI, MLSMR, qHTS, NCGC, qHTS, malaria, luciferase, viability
Four microliters of infected erythrocytes (2% hematocrit, 0.05% parasitemia final concentration) in culture medium were dispensed and the plates incubated for 96 hours at 37 C in 5% CO2. Two microliters of luciferase detection reagent was added and luminescence was detected by a ViewLux (PerkinElmer) reader.
For orientation: Quantitative high-throughput screening tests each substance at several concentrations.
For `O=C1CC2(CC(c3ccc(Cl)cc3)=NO2)C(=O)N1c1ccccc1` (centres undefined), the “activity change, negative = inhibition” value was -4.38% (inactive). On the same count and under the same terms, the value for `COc1ccc(CCNC(=O)COC(=O)C2CC2C)cc1` (centres undefined) was -20.6% (inactive); that for `CC(=O)c1c(C)[nH]c(C(=O)N2CCN(S(=O)(=O)c3ccc(F)c(F)c3)CC2)c1C` was 2.87% (inactive). Consider `O=C(CSCc1ccccc1)Nc1ccccc1`, for which the “activity change, negative = inhibition” value is -1.81% (inactive). In the case of `C=CCn1c(SCc2ccc(Cl)c(Cl)c2)nnc1C(CO)NC(=O)c1ccc(OC)cc1` (centres undefined), the “activity change, negative = inhibition” value is -6.53% (inactive). Take `CCCCN(CCCC)CCC(O)c1cc2c(Cl)cc(Cl)cc2c2cc(C(F)(F)F)ccc12` (centres undefined): the Potency was 2.6 nM (active) and 2.9 nM (active). Turning to `CCN1C(=O)[C@@H]2[C@@H](c3ccc(-c4ccc(OC)cc4)c(OC)c3)N3CCC[C@@]3(C(=O)OC)[C@@H]2C1=O`, the Potency was 10.4 µM (active). With `COc1ccc([C@H]2CC(=O)C=C(c3ccc(C)cc3)C2)cc1`, the “activity change, negative = inhibition” value was -34.7% (inactive). Still for that read-out and setting: in the case of `CC(C(=O)NC1CCS(=O)(=O)C1)N1C(=O)/C(=C/c2ccc(Cl)cc2)SC1=S` (centres undefined) it was -0.569% (inactive). With `O=C(/C=C/c1ccc2c(c1)OCO2)NCc1ccc(F)cc1`, the “activity change, negative = inhibition” value was 255% (inactive). For `OC(c1ccc(Cl)cc1)C(CN1CCOCC1)c1ccccc1` (centres undefined), the Potency is 2.08 µM (active). As to `COc1ccc(C(CNCC(=O)Nc2ccccc2F)N(C)C)cc1` (centres undefined), the “activity change, negative = inhibition” value is 24.6% (inactive).

Regarding `Cn1c(=O)[nH]c(=O)c2c1nc(N(CCO)Cc1ccccc1)n2Cc1ccccc1Cl`, the “activity change, negative = inhibition” value was 14.3% (inactive). Take `O=C(Cc1ccccc1Cl)N1CCOCC1`: the “activity change, negative = inhibition” value is 52% (inactive). On the same count and under the same terms, the value for `OCCN1CCN(c2nnc(-c3ccccc3)c3ccccc23)CC1` was -3.39% (inactive); that for `COc1ccc(C2=NN(C(=O)c3ccccc3C(=O)O)C(c3ccccc3O)C2)cc1` (centres undefined) was 64.5% (inactive). Consider `CCOC(=O)NN1C(=O)c2ccccc2NC1c1cccc(O)c1` (centres undefined), for which the “activity change, negative = inhibition” value is 18.3% (inactive). The same measure, in the same setting: in the case of `CCCCOC(=O)c1[nH]c(C)c(C(=O)OC)c1C` it was -31.2% (inactive); in that of `CCOc1ccc(N(CC(=O)Nc2ccccc2F)S(=O)(=O)c2c(C)[nH]c(=O)[nH]c2=O)cc1`, 10.6% (inactive); in that of `CC1(C(=O)OCC(=O)Nc2ncc(Cl)cc2Cl)CC1(Cl)Cl` (centres undefined), -1.88% (inactive). Take `CCOC(=O)[C@H]1[C@H]2COc3cc(OC)ccc3[C@@H]2N2C(=O)N(c3ccc(Br)cc3)C(=O)[C@@]12C`: the Potency was 11.7 µM (active).

As for `COc1cc(NC(=O)c2cncc(-c3ccc(C#N)cc3)c2)cc(C(=O)Nc2cccc(C(F)(F)F)c2)c1`, the Potency was 6.57 µM (active). As for `CC1CCN(C(=O)COC(=O)c2cc(S(=O)(=O)N3CCOCC3)ccc2Cl)CC1`, the “activity change, negative = inhibition” value was 8.35% (inactive). The same measure, in the same setting: the value for `CC(=O)c1cccc(NC(=O)C2CCCN(S(=O)(=O)c3cccc4nonc34)C2)c1` (centres undefined) was 5.63% (inactive). Take `CCN(C(=O)COC(=O)C1CCN(S(=O)(=O)c2ccc(C)c(C)c2)CC1)C1CCS(=O)(=O)C1` (centres undefined): the “activity change, negative = inhibition” value was -1.93% (inactive). `S=C(NCC1COc2ccccc2O1)Nc1ccc(Br)cc1` (centres undefined): the “activity change, negative = inhibition” value was -2.67% (inactive). Regarding `Cc1coc2c1c(C)cc1oc(=O)c(CC(=O)NCC(=O)N[C@H](C(=O)O)C(C)C)c(C)c12`, the “activity change, negative = inhibition” value is -0.522% (inactive).

Regarding `O=C(Nc1ncccc1O)c1ccc(S(=O)(=O)N2CCCC2)cc1`, the Potency was 2.08 µM (active).

Consider `CSC1=N/C(=C\C=C\c2cccs2)C(=O)S1`, for which the Potency was 5.22 µM (active). As for `Cc1cccc(NC(=O)c2nnn(-c3cccc(C(F)(F)F)c3)c2N)c1`, the Potency is 5.86 µM (active). For the compound `Cc1ccc(NC(=O)c2nc[nH]c2C(=O)N[C@@H](CCCCNC(=O)OC(C)(C)C)C(=O)OC(C)(C)C)cc1`, the Potency was 11.7 µM (active). For the compound `O=C(c1cccs1)N1CCN(C(=O)N2CCOCC2)CC1`, the “activity change, negative = inhibition” value was -9.34% (inactive). For `C=CCOc1ccc(/C=C/C(=O)OCC(=O)NC(C)c2ccc(F)cc2)cc1` (centres undefined), the “activity change, negative = inhibition” value was 10.5% (inactive). The same measure, in the same setting: the value for `C=CCn1c(SCc2c(C)noc2C)nc2sc3c(c2c1=O)CCC(C)C3` (centres undefined) was -1.1% [at 5.75 µM] (inactive); that for `CC(Cc1cccs1)NC(=O)c1cccc(Cl)c1` (centres undefined) was 43.8% (inactive).

As to `O=C(CNS(=O)(=O)c1ccccc1)N1CCN(C(=O)c2ccco2)CC1`, the “activity change, negative = inhibition” value is 33.3% (inactive). Take `O=C(NCCCN1CCOCC1)c1ccccc1NS(=O)(=O)c1ccc(Br)cc1`: the “activity change, negative = inhibition” value was -14.4% (inactive). With `Cc1ccc(CNC(=O)Cn2c(=O)c3sccc3n(Cc3cccc([N+](=O)[O-])c3)c2=O)cc1`, the Potency was 8.28 µM (active). Consider `CN(C(=O)c1cccc(OC2CCN(S(=O)(=O)N(C)C)CC2)c1)C1CCOC1` (centres undefined), for which the “activity change, negative = inhibition” value is 25.5% (inactive). Same read-out and setting: the value for `COc1cccc2c(N/N=C/c3ccco3)cc(C)nc12` was 27.3% (inactive); that for `CCOc1cccc(NC(=O)C2CCCN(S(=O)(=O)c3ccc(OC)cc3)C2)c1` (centres undefined) was 2.89% (inactive). On to `O=C(COc1ccccc1)Nc1ccc(N2CCN(C(=O)c3cccs3)CC2)cc1`, for which the “activity change, negative = inhibition” value is 9.01% (inactive). Same read-out and setting: in the case of `CCN1C(=O)c2cccc3c(S(=O)(=O)Nc4ccccc4O)ccc1c23` it was 17.8% (inactive). For the compound `O=C(COc1ccccc1O)NC1CCCC1`, the “activity change, negative = inhibition” value was -9.08% (inactive). Same read-out and setting: in the case of `CC(C)(C)NC(=O)NC(=O)COC(=O)C1c2ccccc2Oc2ccccc21` it was 16.9% (inactive); in that of `Cc1cccc(NS(=O)(=O)c2ccc(C(=O)NCC(C)(C)N3CCOCC3)cc2)c1C`, 0.321% (inactive). As for `COc1ccc(S(=O)(=O)N2CCOCC2)cc1NC(=O)COc1ccccc1`, the “activity change, negative = inhibition” value was -0.938% (inactive). Same read-out and setting: the value for `O=C(c1cc(=O)c2ccccc2o1)N1CCN(c2ccccc2)CC1` was -6.9% (inactive). With `c1ccc(-c2nnc(N3CCOCC3)c3ccccc23)cc1`, the “activity change, negative = inhibition” value was 16.1% (inactive).

In the case of `COc1ccc(Cl)cc1NS(=O)(=O)c1cccc(C(=O)NCC2CCCO2)c1` (centres undefined), the “activity change, negative = inhibition” value is 0.0416% (inactive). On the same count and under the same terms, in the case of `CC1CCCCN1C(=O)CCS(=O)(=O)Cc1ccccc1` (centres undefined) it was 0% (inactive); in that of `COc1cccc(N2CCN(CC(=O)Nc3ccnn3C3CCCC3)CC2)c1`, -13.9% (inactive). For `Cc1ccc(C)c(Cn2cnc3c(oc4ccccc43)c2=O)c1`, the Potency was 2.08 µM (active). Regarding `O=C(Nc1ccc2c(c1)OCCO2)C(c1ccc(F)cc1)N1CCCCC1` (centres undefined), the Potency is 8.28 µM (active).
